# Laboratory results: the supplement of paper PMC10849652
# Of roughly 7,900 targets only a part is listed; those with a hit were picked by preference. About 0.6% of all pairs of compound and target were hits. A number with no mark means an inactive call.
# Assays:
# Experiment in all cases: log2 fold change, soluble protein after heating vs DMSO (PISA); higher = thermal stabilisation; K562 cells, 10 uM, 30 min; active = over 0.2 and 3.5 SD of the protein, either way, in both replicates (recomputed)
# [1] = compound: CN1CCN(c2nc(C3=C(c4c[nH]c5ccccc45)C(=O)NC3=O)c3ccccc3n2)CC1 [sotrastaurin]
# Method in brief: (§1)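 K562 cells at 2×10^6 cells/mL were treated with 10 μM compound for 30 min. Aliquots were heated for 3 min across 48°C-58°C, pooled, and extracted in PBS with 0.5% NP-40 at 4°C; soluble protein was the supernatant after 21,000xg for 90 min. Soluble protein was quantified by TMTpro 16plex LC-MS/MS with channel sums equalised, and reported as log2 fold change in thermal stability against DMSO controls, with values from duplicates.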
# [2] = compound: CN1CCc2c(c3ccccc3n2Cc2ccc(C(=O)NO)cc2)C1 [Tubastatin A]
# Method in brief: as §1
# [3] = compound: CNC(=O)C1=CC=CC=C1NC2=NC(=NC=C2Cl)NC3=C(C=C(C=C3)N4CCOCC4)OC
# Method in brief: as §1
# [4] = compound: COC1=CC=C(C=C1)CN2C=CC3=C2C=C(C=C3)C(=O)NO
# Method in brief: as §1
# [5] = compound: CON(C)C(=O)N1N=C(c2cc(F)ccc2F)S[C@@]1(CCCN)c1ccccc1 [filanesib]
# Method in brief: as §1
# [6] = compound: COc1cc(C(=O)O)ccc1NC(=O)[C@@H]1N[C@@H](CC(C)(C)C)[C@](C#N)(c2ccc(Cl)cc2F)[C@H]1c1cccc(Cl)c1F [idasanutlin]
# Method in brief: as §1
# [7] = compound: COc1cc2nc(-c3cc(F)ccc3O)nc(N[C@@H]3CNC[C@H]3C(C)(C)O)c2cc1OC
# Method in brief: as §1
# [8] = compound: COc1cc2ncnc(Nc3ccc(F)c(Cl)c3)c2cc1OCCCN1CCOCC1 [gefitinib]
# Method in brief: as §1
# [9] = compound: COc1cccc2cc(-c3nc([C@H]4CC[C@H](C(=O)O)CC4)n4ncnc(N)c34)[nH]c12
# Method in brief: as §1
# [10] = compound: CS(=O)(=O)CCNCc1ccc(-c2ccc3ncnc(Nc4ccc(OCc5cccc(F)c5)c(Cl)c4)c3c2)o1 [lapatinib]
# Method in brief: as §1
# [11] = compound: CN1CCN(CCOc2cc(OC3CCOCC3)c3c(Nc4c(Cl)ccc5c4OCO5)ncnc3c2)CC1 [saracatinib]
# Method in brief: as §1
# [12] = compound: CNc1nc(-c2ccc3c(N)n[nH]c3c2)cc(N2C[C@@H](C(=O)NC3CCCCC3)CC[C@H]2C)n1
# Method in brief: as §1
# [13] = compound: COc1cc(Nc2ncc3c(n2)-c2ccc(Cl)cc2C(c2c(F)cccc2OC)=NC3)ccc1C(=O)O [alisertib]
# Method in brief: as §1
# [14] = compound: CN1CC[C@H](c2c(O)cc(O)c3c(=O)cc(-c4ccccc4Cl)oc23)[C@H](O)C1 [alvocidib]
# Method in brief: as §1
# [15] = compound: CNCc1ccc(-c2[nH]c3cc(F)cc4c3c2CCNC4=O)cc1 [rucaparib]
# Method in brief: as §1
# [16] = compound: COC(=O)N[C@@H](C)CNc1nccc(-c2cn(C(C)C)nc2-c2cc(Cl)cc(NS(C)(=O)=O)c2F)n1 [encorafenib]
# Method in brief: as §1
# [17] = compound: CO[C@H]1C[C@@H]2CC[C@@H](C)[C@@](O)(O2)C(=O)C(=O)N2CCCC[C@H]2C(=O)O[C@H]([C@H](C)C[C@@H]2CC[C@H](n3cnnn3)[C@H](OC)C2)CC(=O)[C@H](C)/C=C(\C)[C@@H](O)[C@@H](OC)C(=O)[C@H](C)C[C@H](C)/C=C/C=C/C=C/1C [zotarolimus]
# Method in brief: as §1
# [18] = compound: CS(=O)(=O)N1CCN(Cc2cc3nc(-c4cccc5[nH]ncc45)nc(N4CCOCC4)c3s2)CC1 [pictilisib]
# Method in brief: as §1
# [19] = compound: CNC(=O)c1ccc(Nc2ncc(C(F)(F)F)c(NCc3nccnc3N(C)S(C)(=O)=O)n2)cc1 [defactinib]
# Method in brief: as §1
# [20] = compound: COC(=O)[C@H](CCSC)NC(=O)C1=C(C=C(C=C1)NC[C@H](CS)N)C2=CC=CC=C2
# Method in brief: as §1
# Chain of UniProt Q13163 (Q13163 whole entry, looked up): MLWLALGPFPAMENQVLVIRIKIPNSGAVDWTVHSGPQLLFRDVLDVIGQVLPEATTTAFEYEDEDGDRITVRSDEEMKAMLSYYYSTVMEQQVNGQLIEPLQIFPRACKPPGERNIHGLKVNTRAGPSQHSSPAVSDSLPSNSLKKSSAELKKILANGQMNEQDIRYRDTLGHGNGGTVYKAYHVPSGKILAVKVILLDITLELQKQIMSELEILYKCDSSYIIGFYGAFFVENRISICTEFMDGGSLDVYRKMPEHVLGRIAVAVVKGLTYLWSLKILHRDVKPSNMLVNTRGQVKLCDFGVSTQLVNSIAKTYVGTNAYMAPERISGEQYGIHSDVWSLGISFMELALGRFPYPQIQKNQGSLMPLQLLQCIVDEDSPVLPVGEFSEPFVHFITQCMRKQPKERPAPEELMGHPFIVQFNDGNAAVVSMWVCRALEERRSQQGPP
# Chain of UniProt Q9NX70 (Q9NX70 whole entry, looked up): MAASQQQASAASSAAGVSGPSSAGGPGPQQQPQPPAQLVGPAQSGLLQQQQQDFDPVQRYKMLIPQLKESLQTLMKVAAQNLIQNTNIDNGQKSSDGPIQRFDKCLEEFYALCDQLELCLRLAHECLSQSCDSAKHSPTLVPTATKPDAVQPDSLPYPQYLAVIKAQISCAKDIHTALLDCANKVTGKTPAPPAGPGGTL
# Chain of UniProt Q9UPY8 (Q9UPY8 whole entry, looked up): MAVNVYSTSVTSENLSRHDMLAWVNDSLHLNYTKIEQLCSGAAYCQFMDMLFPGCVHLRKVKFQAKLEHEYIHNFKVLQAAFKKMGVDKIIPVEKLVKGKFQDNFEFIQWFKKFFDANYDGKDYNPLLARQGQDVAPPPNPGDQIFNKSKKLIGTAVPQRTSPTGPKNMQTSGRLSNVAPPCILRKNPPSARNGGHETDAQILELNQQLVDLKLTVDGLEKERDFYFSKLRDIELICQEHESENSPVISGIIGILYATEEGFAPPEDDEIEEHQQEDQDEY
# Chain of UniProt Q12906 (Q12906 whole entry, looked up): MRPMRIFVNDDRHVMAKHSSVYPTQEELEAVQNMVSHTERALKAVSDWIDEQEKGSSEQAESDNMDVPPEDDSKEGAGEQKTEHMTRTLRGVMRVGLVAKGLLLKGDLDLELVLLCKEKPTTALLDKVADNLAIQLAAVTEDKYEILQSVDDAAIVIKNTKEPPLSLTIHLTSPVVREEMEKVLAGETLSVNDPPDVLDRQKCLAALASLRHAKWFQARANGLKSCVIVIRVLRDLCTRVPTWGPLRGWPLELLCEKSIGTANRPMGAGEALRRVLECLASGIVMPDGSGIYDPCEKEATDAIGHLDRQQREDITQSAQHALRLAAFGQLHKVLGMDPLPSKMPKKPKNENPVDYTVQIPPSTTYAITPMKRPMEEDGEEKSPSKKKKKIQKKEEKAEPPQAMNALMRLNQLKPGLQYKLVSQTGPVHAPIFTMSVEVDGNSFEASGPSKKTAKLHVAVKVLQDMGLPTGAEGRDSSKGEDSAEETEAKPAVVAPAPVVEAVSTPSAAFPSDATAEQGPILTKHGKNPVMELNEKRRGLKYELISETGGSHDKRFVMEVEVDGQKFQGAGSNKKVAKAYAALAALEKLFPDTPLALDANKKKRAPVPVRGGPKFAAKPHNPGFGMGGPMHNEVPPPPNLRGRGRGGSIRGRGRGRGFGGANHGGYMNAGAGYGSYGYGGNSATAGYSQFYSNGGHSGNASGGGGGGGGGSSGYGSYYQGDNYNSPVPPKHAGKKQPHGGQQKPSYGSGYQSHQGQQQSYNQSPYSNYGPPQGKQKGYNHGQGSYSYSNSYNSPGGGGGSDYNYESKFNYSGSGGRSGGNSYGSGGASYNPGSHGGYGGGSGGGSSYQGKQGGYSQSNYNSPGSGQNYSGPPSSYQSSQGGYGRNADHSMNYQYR
# Chain of UniProt Q7L590 (Q7L590 whole entry, looked up): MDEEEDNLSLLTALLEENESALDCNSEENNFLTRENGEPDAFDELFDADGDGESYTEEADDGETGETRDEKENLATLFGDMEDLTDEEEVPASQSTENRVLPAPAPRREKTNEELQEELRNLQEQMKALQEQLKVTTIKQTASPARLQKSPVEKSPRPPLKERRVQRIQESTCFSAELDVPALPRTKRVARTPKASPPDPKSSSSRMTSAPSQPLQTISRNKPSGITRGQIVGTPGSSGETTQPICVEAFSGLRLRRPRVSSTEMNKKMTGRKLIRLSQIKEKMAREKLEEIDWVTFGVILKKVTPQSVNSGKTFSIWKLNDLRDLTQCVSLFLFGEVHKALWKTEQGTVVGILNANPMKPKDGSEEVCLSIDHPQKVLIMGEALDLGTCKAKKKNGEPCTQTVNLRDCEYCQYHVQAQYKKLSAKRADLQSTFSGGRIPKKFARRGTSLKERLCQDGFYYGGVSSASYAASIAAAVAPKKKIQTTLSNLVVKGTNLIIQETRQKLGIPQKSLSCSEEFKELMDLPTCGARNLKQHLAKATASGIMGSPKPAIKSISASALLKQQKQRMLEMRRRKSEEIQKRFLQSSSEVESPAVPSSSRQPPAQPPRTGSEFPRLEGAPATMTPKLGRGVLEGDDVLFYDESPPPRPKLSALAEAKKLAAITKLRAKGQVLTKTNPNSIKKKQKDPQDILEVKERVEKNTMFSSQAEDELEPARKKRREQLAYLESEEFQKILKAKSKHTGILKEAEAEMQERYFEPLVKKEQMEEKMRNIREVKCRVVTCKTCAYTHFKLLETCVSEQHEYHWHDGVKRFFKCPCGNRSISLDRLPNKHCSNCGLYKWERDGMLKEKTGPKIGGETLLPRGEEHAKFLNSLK
# Chain of UniProt Q2M2Z5 (Q2M2Z5 whole entry, looked up): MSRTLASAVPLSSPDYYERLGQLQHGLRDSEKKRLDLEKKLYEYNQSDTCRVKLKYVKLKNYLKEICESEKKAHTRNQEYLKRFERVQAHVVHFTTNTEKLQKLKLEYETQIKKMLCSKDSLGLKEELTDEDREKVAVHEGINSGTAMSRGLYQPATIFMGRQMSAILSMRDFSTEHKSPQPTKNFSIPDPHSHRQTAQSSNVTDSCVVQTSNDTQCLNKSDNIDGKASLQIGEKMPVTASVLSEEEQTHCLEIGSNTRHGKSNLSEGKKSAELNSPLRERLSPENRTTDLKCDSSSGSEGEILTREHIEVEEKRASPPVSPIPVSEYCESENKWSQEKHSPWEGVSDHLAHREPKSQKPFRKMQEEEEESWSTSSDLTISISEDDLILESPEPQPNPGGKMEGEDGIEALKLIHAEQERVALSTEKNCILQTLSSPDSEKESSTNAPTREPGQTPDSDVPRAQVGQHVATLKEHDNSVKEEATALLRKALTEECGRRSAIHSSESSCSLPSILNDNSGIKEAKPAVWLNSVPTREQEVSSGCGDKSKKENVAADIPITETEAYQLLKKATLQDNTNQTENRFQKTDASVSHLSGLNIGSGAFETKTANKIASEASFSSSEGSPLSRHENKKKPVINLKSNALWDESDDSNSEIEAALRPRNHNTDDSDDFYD
# Chain of UniProt O60291 (O60291 whole entry, looked up): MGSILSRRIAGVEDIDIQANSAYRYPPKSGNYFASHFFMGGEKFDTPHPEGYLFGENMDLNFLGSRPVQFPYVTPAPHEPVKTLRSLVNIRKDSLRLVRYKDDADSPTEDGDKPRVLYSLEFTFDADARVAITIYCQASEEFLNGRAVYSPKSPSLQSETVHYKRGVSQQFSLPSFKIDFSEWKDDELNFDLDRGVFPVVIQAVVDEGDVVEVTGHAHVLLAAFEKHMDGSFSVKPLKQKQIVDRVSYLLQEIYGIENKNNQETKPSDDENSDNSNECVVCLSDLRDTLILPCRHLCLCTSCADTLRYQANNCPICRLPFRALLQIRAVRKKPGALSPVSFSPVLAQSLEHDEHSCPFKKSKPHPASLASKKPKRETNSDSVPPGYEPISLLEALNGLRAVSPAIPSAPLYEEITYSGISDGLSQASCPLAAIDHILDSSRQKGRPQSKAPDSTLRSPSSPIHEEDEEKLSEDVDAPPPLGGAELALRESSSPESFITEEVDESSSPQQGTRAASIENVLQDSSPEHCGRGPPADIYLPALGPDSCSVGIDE
# Chain of UniProt Q8WYH8 (Q8WYH8 whole entry, looked up): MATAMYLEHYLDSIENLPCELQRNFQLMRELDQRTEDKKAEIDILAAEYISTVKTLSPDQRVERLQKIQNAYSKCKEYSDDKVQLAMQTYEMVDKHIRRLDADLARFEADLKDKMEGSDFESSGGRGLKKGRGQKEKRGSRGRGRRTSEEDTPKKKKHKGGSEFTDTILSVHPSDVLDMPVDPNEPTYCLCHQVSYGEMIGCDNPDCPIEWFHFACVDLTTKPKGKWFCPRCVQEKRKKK
# Chain of UniProt P07948 (P07948 whole entry, looked up): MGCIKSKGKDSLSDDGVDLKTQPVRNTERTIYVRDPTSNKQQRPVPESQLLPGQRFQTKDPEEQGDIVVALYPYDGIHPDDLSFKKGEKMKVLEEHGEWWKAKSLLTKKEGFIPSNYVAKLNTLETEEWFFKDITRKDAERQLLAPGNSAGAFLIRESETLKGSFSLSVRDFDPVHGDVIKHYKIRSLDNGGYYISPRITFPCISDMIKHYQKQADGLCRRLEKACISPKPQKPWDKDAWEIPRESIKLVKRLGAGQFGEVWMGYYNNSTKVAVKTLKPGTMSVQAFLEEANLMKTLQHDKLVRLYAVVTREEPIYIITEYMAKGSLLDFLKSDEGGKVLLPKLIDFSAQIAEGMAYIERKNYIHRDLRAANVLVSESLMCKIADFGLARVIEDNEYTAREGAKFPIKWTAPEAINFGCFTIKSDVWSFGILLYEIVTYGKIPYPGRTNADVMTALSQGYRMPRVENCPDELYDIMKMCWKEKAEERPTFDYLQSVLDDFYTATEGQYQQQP
# Chain of UniProt Q5SW96 (Q5SW96 whole entry, looked up): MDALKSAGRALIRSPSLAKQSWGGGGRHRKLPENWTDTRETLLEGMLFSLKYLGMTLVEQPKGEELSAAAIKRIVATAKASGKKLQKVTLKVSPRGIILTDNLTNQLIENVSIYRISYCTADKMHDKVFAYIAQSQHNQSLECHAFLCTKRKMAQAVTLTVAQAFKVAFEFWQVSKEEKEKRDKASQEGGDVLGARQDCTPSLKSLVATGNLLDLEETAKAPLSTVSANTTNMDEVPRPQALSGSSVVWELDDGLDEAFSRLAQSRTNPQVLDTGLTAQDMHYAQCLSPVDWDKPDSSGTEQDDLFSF
target,measurement,setting,value
MAP3K20 isoform 2 (UniProt Q9NYL2),log2 fold change,[1],0.059
same,log2 fold change,[2],0.093
same,log2 fold change,[3],-0.024
same,log2 fold change,[4],0.044
same,log2 fold change,[5],0.068
same,log2 fold change,[6],0.407
same,log2 fold change,[7],0.036
same,log2 fold change,[8],-0.003
same,log2 fold change,[9],-0.242
same,log2 fold change,[10],-0.121
MED29 (UniProt Q9NX70),log2 fold change,[11],-0.033
same,log2 fold change,[3],0.004
same,log2 fold change,[12],0.001
same,log2 fold change,[6],0.1
same,log2 fold change,[13],-0.571
same,log2 fold change,[7],-0.77 (active)
same,log2 fold change,[8],0.058
same,log2 fold change,[9],0.115
same,log2 fold change,[10],-0.028
LOX (UniProt P28300),log2 fold change,[3],-0.303
same,log2 fold change,[13],-0.111
same,log2 fold change,[8],-0.391
same,log2 fold change,[9],0.146
KIZ (UniProt Q2M2Z5),log2 fold change,[14],-0.076
same,log2 fold change,[15],-0.027
same,log2 fold change,[16],-0.038
same,log2 fold change,[4],-0.008
same,log2 fold change,[17],0.269
same,log2 fold change,[6],-0.019
same,log2 fold change,[7],-0.064
same,log2 fold change,[10],0.066
same,log2 fold change,[18],-0.215
ILF3 (UniProt Q12906),log2 fold change,[1],0.009
same,log2 fold change,[15],0.384
same,log2 fold change,[16],0.081
same,log2 fold change,[4],0.033
same,log2 fold change,[5],0.156
same,log2 fold change,[13],-0.203
same,log2 fold change,[8],-0.13
same,log2 fold change,[9],0.045
KIF13A isoform 4 (UniProt Q9H1H9),log2 fold change,[1],-0.027
same,log2 fold change,[14],-0.091
same,log2 fold change,[5],-0.684
same,log2 fold change,[17],0.03
same,log2 fold change,[6],-0.081
MAP4K4 isoform 3 (UniProt O95819),log2 fold change,[11],-0.054
same,log2 fold change,[2],-0.002
same,log2 fold change,[3],-0.051
same,log2 fold change,[19],-0.067
same,log2 fold change,[15],-0.004
same,log2 fold change,[12],-0.037
same,log2 fold change,[16],0.026
same,log2 fold change,[20],0.018
same,log2 fold change,[4],-0.021
same,log2 fold change,[5],0.032
same,log2 fold change,[17],0.021
same,log2 fold change,[6],0.093
same,log2 fold change,[7],-0.05
same,log2 fold change,[8],0.01
same,log2 fold change,[9],0.02
same,log2 fold change,[10],-0.021
same,log2 fold change,[18],-0.153
LYN isoform 2 (UniProt P07948),log2 fold change,[1],0.034
same,log2 fold change,[14],0.015
same,log2 fold change,[3],0.043
same,log2 fold change,[19],-0.035
same,log2 fold change,[20],-0.004
same,log2 fold change,[4],-0.2
same,log2 fold change,[5],-0.212
same,log2 fold change,[17],-0.054
same,log2 fold change,[6],-0.027
same,log2 fold change,[7],0.074
same,log2 fold change,[8],0.069
same,log2 fold change,[10],-0.046
LRRFIP1 isoform 4 (UniProt Q32MZ4),log2 fold change,[11],0.008
same,log2 fold change,[14],0.481
same,log2 fold change,[3],-0.111
same,log2 fold change,[12],-0.089
same,log2 fold change,[4],-0.061
same,log2 fold change,[17],0.202
same,log2 fold change,[6],0.108
same,log2 fold change,[18],-0.046
ITPRID2 (UniProt P28290),log2 fold change,[3],-0.299
same,log2 fold change,[19],-0.158
same,log2 fold change,[15],-0.019
same,log2 fold change,[16],-0.087
same,log2 fold change,[20],0.059
same,log2 fold change,[4],0
same,log2 fold change,[7],0.141
same,log2 fold change,[10],-0.141
MCM10 (UniProt Q7L590),log2 fold change,[1],-0.09
same,log2 fold change,[2],-0.017
same,log2 fold change,[3],0.014
same,log2 fold change,[19],0.018
same,log2 fold change,[15],-0.021
same,log2 fold change,[16],-0.049
same,log2 fold change,[20],-0.007
same,log2 fold change,[4],0.303
same,log2 fold change,[5],-0.192
same,log2 fold change,[13],-0.097
same,log2 fold change,[7],-0.103
same,log2 fold change,[8],-0.014
same,log2 fold change,[9],0.1
same,log2 fold change,[10],0.204
same,log2 fold change,[18],-0.118
KIF21A (UniProt H0YI78),log2 fold change,[3],-0.012
MAPRE3 isoform 2 (UniProt Q9UPY8),log2 fold change,[14],-0.075
same,log2 fold change,[2],0.13
same,log2 fold change,[4],0.192
same,log2 fold change,[17],0.008
same,log2 fold change,[6],0.155
same,log2 fold change,[7],-0.176
same,log2 fold change,[8],-0.02
same,log2 fold change,[10],-0.265
ING5 (UniProt Q8WYH8),log2 fold change,[14],0.034
same,log2 fold change,[2],0.192
same,log2 fold change,[3],-0.147
same,log2 fold change,[15],0.129
same,log2 fold change,[16],-0.078
same,log2 fold change,[4],0.208
same,log2 fold change,[17],0.014
same,log2 fold change,[13],0.003
same,log2 fold change,[7],0.127
same,log2 fold change,[9],0.179
same,log2 fold change,[10],-0.128
MAP2K5 (UniProt Q13163),log2 fold change,[11],0.445
same,log2 fold change,[14],-0.008
same,log2 fold change,[12],0.004
same,log2 fold change,[4],0.206
same,log2 fold change,[17],0.003
same,log2 fold change,[6],-0.117
LDLRAP1 (UniProt Q5SW96),log2 fold change,[3],-0.014
same,log2 fold change,[4],0.023
MGRN1 isoform 2 (UniProt O60291),log2 fold change,[14],0.036
same,log2 fold change,[2],0.197
same,log2 fold change,[3],-0.054
same,log2 fold change,[4],-0.015
same,log2 fold change,[17],-0.017
same,log2 fold change,[6],-0.108
same,log2 fold change,[7],0.069
same,log2 fold change,[10],-0.238
same,log2 fold change,[18],-0.004
